Only some compounds are listed: those with a hit (about 21% of all), similar ones and a draw of the others.
Giardia FBPA inh: Giardia lamblia aldolase inhibition. A8B2U2. AID 2451. purified Giardia FBPA. hit rate 0.71% among 290,000. Potency, µM (highest dose often 59.6 µM), inactives show top-dose activity, negative = inhibition, most hits filed as inhibitors; further: potency means the concentration at half of the fitted maximal effect; on the % scale 0 is the no-effect control and ±100 the full control effect; nearly all actives have a fitted effect of over 55% in size
Target sequence (A8B2U2 whole entry, looked up): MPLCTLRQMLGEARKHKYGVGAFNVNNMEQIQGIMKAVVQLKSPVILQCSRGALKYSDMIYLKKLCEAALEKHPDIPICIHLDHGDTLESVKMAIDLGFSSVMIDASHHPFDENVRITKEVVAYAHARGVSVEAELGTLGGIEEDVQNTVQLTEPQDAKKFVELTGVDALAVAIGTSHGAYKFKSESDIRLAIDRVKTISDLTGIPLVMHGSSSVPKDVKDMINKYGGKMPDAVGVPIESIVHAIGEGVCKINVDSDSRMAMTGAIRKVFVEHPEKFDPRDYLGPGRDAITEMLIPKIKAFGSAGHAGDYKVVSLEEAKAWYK
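40 nM FBPA preincubated 10 min at RT with compound (up to 57.5 uM final), then substrate plus GAPDH/TPI/NAD/arsenate coupling and diaphorase/resazurin added. Fluorescence read after 20 min at RT, 525/598 nm.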
NS1 function inh: inhibitors of influenza NS1 protein function; Potency, µM (series often up to 46.1 µM), for inactives: at the top dose activity, positive = more growth; hit rate 0.4% among 270,000; calls by dose curve; further: potency means the concentration at half of the fitted maximal effect; actives are rising curves; nearly all actives have a fitted effect of over 50% in size
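Recovery from NS1-induced slow growth read by OD600 in budding yeast switched to galactose assay medium (pH 6.0, -URA) at 1:100 dilution. Compound 23 nl per well; the matching strain lacking NS1 serves as control.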
Cycloheximide cs: affects cycloheximide protein synthesis inhibition readout, counter-screen | cell reporter, cycloheximide protein synthesis inhibition counterscreen | AID 2314 | hit rate 12% among 300,000 | max response, %; in the data active means max response mostly above about 13%, no sharp cut-off; inactive means mostly below about 14%; further: read at 38.3 µM for the half of the compounds with a filed dose; 0% is about no effect
Shiga inhibitor: blocks Shiga toxin action in Vero cells; Vero cells, Shiga toxin protein synthesis inhibition reporter; inhibition, % at 38.7 µM; hit rate 9.2% among 290,000; in the data active means inhibition mostly above about 28%, no sharp cut-off; inactive means mostly below about 43%; further: 0% is about no effect
Pf growth 96h: P. falciparum growth inhibition at 96 hour, primary screen for plastid delayed-death inhibitors. Potency, µM (doses to about 28.7 µM), without a hit: at the top dose activity change, negative = inhibition, usual class: inhibitors. hit rate 6.9% among 320,000. P. falciparum luciferase reporter growth, 96 h; further: potency means the concentration at half of the fitted maximal effect; on the % scale 0 is the no-effect control and ±100 the full control effect
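Two parasite generations (96 h, 37 C, 5% CO2) of compound exposure in infected erythrocytes (0.05% parasitemia, 2% hematocrit). Luciferase-reporter P. falciparum; decreased luminescence indicates inhibited growth, aimed at apicoplast-acting delayed death.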
Pf growth 48h: P. falciparum growth inhibition at 48 hours (one generation); P. falciparum luciferase growth in erythrocytes, 48 h; hit rate 5.9% among 310,000; Potency, µM (top dose mostly 28.7 µM), inactives show at the top dose activity change, negative = inhibition, actives largely listed as inhibitors; AID 504832; further: potency means the concentration at half of the fitted maximal effect; on the % scale 0 is the no-effect control and ±100 the full control effect
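Luminescence readout; reporter = integrated firefly luciferase in P. falciparum. RBC culture at 2% hematocrit, 0.1% parasitemia final, 37 C/5% CO2; decreased signal taken as growth inhibition.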
* = called active by the depositor; i = inactive; ? = inconclusive; . = not tested or not shown; [ ] = another dose, or the depositor's remark. Unless noted, the call rests on the fitted dose curve; in most records, active means well fitted curve in the direction sought with a large enough effect; inconclusive means small, poorly fitted or top-dose-only effect, or another doubt; inactive means no such curve, though single readings can be large; an effect the other way counts as inactive or inconclusive.

SMILES	Giardia FBPA inh	NS1 function inh	Cycloheximide cs	Shiga inhibitor	Pf growth 96h	Pf growth 48h
CC(=O)Nc1cccc(C(=O)N/N=C/c2ccccc2F)c1	0.7%	8.2%	46.1*	28.1*	6.57µM*	225.1%
CC12CN3CCN(CC(C3)/C1=N\NC(=O)Nc1cccc(Cl)c1)C2	-1.5%	.	26.3*	50.1	?	26.9%
COc1ccc(NC(=O)Nc2cccc(NC(C)=O)c2)c(OC)c1	-6.2%	8.6%	0.6	-6.6	11.7µM*	11.1%
O=C1/C(=C/c2ccco2)Oc2c1ccc(O)c2CN1CCCCC1	?	13.8%	-4.3	-12.7	?	?
Cc1ccc(C(=O)Nc2ccccc2C(=O)NCc2cccnc2)cc1	.	4.1%	-6.9	-22.0	10.4µM*	?
CS(=O)(=O)c1cccc(NC(=O)C2CCCN2S(=O)(=O)c2ccc(F)cc2)c1 (stereo unspecified)	3.6%	-1.2%	-5.5	5.5	62.4%	3.2%
Cc1ccc2c(C)c(C(=O)N(C)C(C)c3ccncn3)oc2c1C (stereo unspecified)	.	-9.2%	12.9*	54.5*	7.5%	0.0%
CNC(=S)N1N=C(c2cccs2)CC1c1ccc(OC)cc1 (stereo unspecified)	-16.5%	14.8%	-3.1	-13.8	?	0.3%
Brc1ccccc1C1=Nn2c(nnc2-c2ccco2)SC1	-2.8%	-4.1%	-1.2	16.4	-0.2%	2.3%
CC(=O)Nc1cccc(NC(=O)CCCC2CCCCC2)c1	.	-8.7%	-0.7	-22.1	?	?
COc1cc(NC(=O)COc2ccc(Cl)cc2)ccc1-c1cc2ccccc2oc1=O	4.8%	?	-4.9	-10.5	4.15µM*	?
Cc1ccc(CNC(=O)C2CCC(=O)N(CC3CCCCC3)C2)o1 (stereo unspecified)	1.8%	19.8%	3.7	18.5	?	10.4%
OC(CC1CC12c1ccccc1-c1ncccc12)(c1ccccc1)c1ccccc1 (stereo unspecified)	-2.3%	-92.6%	1.0	-17.9	0.828µM*	.
Cc1cccc(CNc2cc(-c3ccccc3CN(C)C)ncn2)c1	-0.1%	.	.	.	.	.
CCn1cc(S(=O)(=O)NC(C)c2cc(OC)ccc2OC)cn1 (stereo unspecified)	.	-3.2%	-2.2	-16.5	21.5%	7.1%
Fc1ccccc1/C=C/c1ccc2ccccc2n1	-6.7%	-14.8%	50.7	72.0*	?	33.1%
CCOC(=O)/C(=C\c1ccc(OC)c(OC)c1)C(=O)c1cccnc1	-1.2%	-18.5%	0.3	1.1	-6.8%	-19.5%
COc1ccc([N+](=O)[O-])cc1NCc1cccnc1	-4.4%	.	6.7	1.5	-21.0%	39.5%
Cc1onc(-c2ccccc2)c1C(=O)NCC1COc2ccccc2O1 (stereo unspecified)	9.2%	-7.2%	8.3	-16.2	.	27.8%
CC(=O)Nc1ccc(NS(C)(=O)=O)cc1	-2.3%	0.0%	-5.6	-10.3	4.65µM*	.
CCc1nnc(NS(=O)(=O)c2ccc(N/C=C\C(=O)c3ccc(F)cc3)cc2)s1	10.7%	6.8%	47.1*	66.3*	-24.3%	-13.6%
O=C1NN(c2ccccc2)C(=O)/C1=C/c1coc2ccccc2c1=O	-0.9%	-33.1%	81.1*	54.1*	?	91.2%
NNC(=O)CNC(c1ccccc1)c1cc(Br)ccc1NC(=O)c1ccccc1Br (stereo unspecified)	2.6%	?	-5.0	-5.5	77.6%	8.28µM*
Cc1cccc(NC(=S)/N=C(\N)Nc2nc(C)c3cc(C)ccc3n2)c1	7.1%	?	-2.4	-5.2	?	?
Cc1ccc(CN(C(=O)Cn2nnc3ccccc32)C(C(=O)NCc2ccco2)c2ccc(C)o2)cc1 (stereo unspecified)	0.0%	14.6%	16.0*	42.2*	?	?
O=C(Nc1ccc(CN2CCCCC2)cc1)c1ccc(Br)o1	-24.3%	3.2%[9.22 µM]	30.8*	79.4*	.	?
Cc1ccc(S(=O)(=O)CC(=O)c2ccc([N+](=O)[O-])cc2)cc1	1.9%	-5.4%	5.3	-3.7	49.6%	1.5%
Cc1c(NS(=O)(=O)c2ccccc2F)c(=O)n(-c2ccccc2)n1C	.	10.5%	-5.8	3.3	13.0%	2.8%
CC1CCCN(C(=O)COC(=O)Cc2c(F)cccc2Cl)C1 (stereo unspecified)	5.8%	9.1%	43.9*	67.2*	47.8%	54.0%
